The values that follow come from ChEMBL document CHEMBL4513141, “CO-ADD screening of NIH (USA) - Clinical Collection” (2021).

For experiment [1], the system named is Staphylococcus aureus. The conditions noted are these: Concentration 20 uM; ASSAY_TEST Inhibition of Bacterial Growth; detection method Absorption (OD600); MEDIA CAMHB; plate type 384well; NBS; CORNING #3640; time 18 hr.
In experiment [2] the test system is Escherichia coli. Particulars: Concentration 20 uM; ASSAY_TEST Inhibition of Bacterial Growth; detection method Absorption (OD600); MEDIA CAMHB; plate type 384well; NBS; CORNING #3640; time 18 hr.

Measured potencies and affinities stand elsewhere.

For the compound `CC[C@]1(O)C[C@@H]2CN(CCc3c([nH]c4ccccc34)[C@@](C(=O)OC)(c3cc4c(cc3OC)N(C=O)[C@H]3[C@@](O)(C(=O)OC)[C@H](OC(C)=O)[C@]5(CC)C=CCN6CC[C@]43[C@@H]65)C2)C1.O=S(=O)(O)O`, the Inhibition (as a rule, the drop in the measured response relative to a control, in per cent) in experiment [1] is listed as 14.29%; in experiment [2], -3.68%.
The corresponding values for `Cl.O=C(c1ccc(OCCN2CCCCC2)cc1)c1c(-c2ccc(O)cc2)sc2cc(O)ccc12` [RALOXIFENE HYDROCHLORIDE] are 16.87% and -1.03%.
The corresponding values for `CC(C)c1ccc2c(c1)c(SC(C)(C)C)c(CC(C)(C)C(=O)O)n2Cc1ccc(Cl)cc1` are 10.09% and 5.68%.
As to `CN1CCN(C2=Nc3ccccc3Oc3ccc(Cl)cc32)CC1.O=C(O)CCC(=O)O` [LOXAPINE SUCCINATE], the Inhibition is given as 9.14% in experiment [1] and 4.68% in experiment [2].
For `Nc1ccn([C@H]2CC[C@@H](CO)O2)c(=O)n1` [ZALCITABINE] the same measures were 4.24% and -9.44%.
For `CN1CCN(CC/C=C2/c3ccccc3Sc3ccc(S(=O)(=O)N(C)C)cc32)CC1` [THIOTHIXENE] the same measures were 8.53% and 3.6%.
The corresponding values for `Cn1ccnc1S` [METHIMAZOLE] are 17.02% and 5.86%.
In the case of `CCC1(c2ccccc2)C(=O)NCNC1=O` [PRIMIDONE], the Inhibition in experiment [1] is reported as 13.4%; in experiment [2], 3.86%.
For `CN1CCC(=C2c3ccccc3CC(=O)c3sccc32)CC1.O=C(O)/C=C/C(=O)O` [KETOTIFEN FUMARATE], the figures for the Inhibition in experiment [1] and in experiment [2] were 6.88% and 3.55%, respectively.
For `C[C@H]1O[C@@H](O[C@H]2[C@@H](O)C[C@H](O[C@H]3[C@@H](O)C[C@H](O[C@H]4CC[C@@]5(C)[C@H](CC[C@@H]6[C@@H]5C[C@@H](O)[C@]5(C)C(C7=CC(=O)OC7)CC[C@]65O)C4)O[C@@H]3C)O[C@@H]2C)C[C@H](O)[C@@H]1O` (some centres undefined) the same measures were 15.53% and -7.29%.
With `CCCNC(C)C(=O)Nc1ccccc1C.Cl` (centres undefined) [PRILOCAINE HYDROCHLORIDE], the values for the Inhibition in experiment [1] and in experiment [2] were 16.77% and 4.99%, respectively.
As to `CC(CCCCC(=O)Nc1ccc(C(F)(F)F)cc1)NCCc1c[nH]cn1.O=C(O)/C=C\C(=O)O.O=C(O)/C=C\C(=O)O` (centres undefined), the Inhibition in experiment [1] came out at 7.23%; in experiment [2], 3.85%.
